Usually inhibition stands for the change of the read-out against control, counted positive when it falls.

Each structure is given as a SMILES string. Screen size: about 10,000 compounds; about 5,600 (56%) were called active. So high a share suggests a set chosen from earlier hits. A selection follows. Unmarked numbers belong to inactive results. Rule as the data show it: active = inhibition above about 40%; inactive = the rest.

This is an account of results in PubChem BioAssay AID489028 (Sanford-Burnham Center for Chemical Genomics, 2010).

Sequence of Protein Mdm4 (Homo sapiens) + E3 ubiquitin-protein ligase Mdm2 (Homo sapiens) (O15151 whole entry, looked up): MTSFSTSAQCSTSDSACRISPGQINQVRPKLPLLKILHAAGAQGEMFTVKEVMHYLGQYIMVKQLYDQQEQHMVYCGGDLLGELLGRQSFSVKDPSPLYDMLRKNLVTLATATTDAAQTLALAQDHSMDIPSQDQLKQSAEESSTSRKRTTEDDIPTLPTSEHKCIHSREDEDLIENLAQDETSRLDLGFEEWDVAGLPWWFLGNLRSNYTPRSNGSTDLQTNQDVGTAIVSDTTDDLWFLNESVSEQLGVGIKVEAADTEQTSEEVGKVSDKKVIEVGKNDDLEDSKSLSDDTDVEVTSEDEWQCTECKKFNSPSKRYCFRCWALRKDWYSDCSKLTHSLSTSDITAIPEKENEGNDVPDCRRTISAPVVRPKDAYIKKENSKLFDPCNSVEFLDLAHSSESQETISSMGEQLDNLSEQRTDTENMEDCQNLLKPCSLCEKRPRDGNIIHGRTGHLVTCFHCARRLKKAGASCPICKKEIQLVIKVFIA
Sequence of Protein Mdm4 (Homo sapiens) + E3 ubiquitin-protein ligase Mdm2 (Homo sapiens) (Q00987 whole entry, looked up): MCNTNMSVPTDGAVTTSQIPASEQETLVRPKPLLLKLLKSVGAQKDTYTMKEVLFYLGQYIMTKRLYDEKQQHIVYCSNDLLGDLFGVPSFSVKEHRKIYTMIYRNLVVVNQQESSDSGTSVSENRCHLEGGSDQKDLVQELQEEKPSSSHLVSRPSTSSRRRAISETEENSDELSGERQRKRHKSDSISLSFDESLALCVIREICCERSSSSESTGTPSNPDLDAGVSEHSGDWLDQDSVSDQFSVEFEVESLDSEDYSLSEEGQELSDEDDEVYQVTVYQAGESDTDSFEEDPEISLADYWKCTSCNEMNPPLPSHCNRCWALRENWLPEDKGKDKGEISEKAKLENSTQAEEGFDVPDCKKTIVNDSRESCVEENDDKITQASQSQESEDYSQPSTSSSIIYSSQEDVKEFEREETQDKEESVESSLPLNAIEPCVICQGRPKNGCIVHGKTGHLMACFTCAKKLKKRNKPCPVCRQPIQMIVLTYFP

This test has as its target Protein Mdm4 (Homo sapiens) + E3 ubiquitin-protein ligase Mdm2 (Homo sapiens) (UniProt O15151+Q00987). The test is described as follows: inhibition of human Mdm2/MdmX pairing – luminescence, single concentration, confirmation (AID 489028). Particulars: Mdm2-MdmX binding, luminescent assay; at 8 µM; stronger effect = higher value.
Take `CCCCn1ccnc1C(=O)c1cccc(S(=O)(=O)N2c3ccccc3CC2C)c1` (configuration not stated): the inhibition was 9.35%.
The result for `CCCOc1ccccc1C1CC(=O)Nc2cc3c(cc21)OCO3` (configuration not stated) reads 61.9% (active); that for `COc1ccc(-c2cc(C(=O)N(C)Cc3ccc(OC)c(OC)c3OC)c3ccccc3n2)cc1OC`, 46.9% (active).
The result for `Cc1ccc(C(=O)Nc2sc(Cc3ccc4c(c3)OCO4)c(C)c2C(N)=O)cc1` reads 40%; that for `Cn1cc([N+](=O)[O-])c(C(=O)Nc2cnn(Cc3ccc(F)cc3)c2)n1`, 57.5% (active).
The result for `COc1ccc(Nc2ncnc3ccc(Br)cc23)c(OC)c1` reads 74% (active); that for `CCN(CCCNC(=O)c1ccc2c(c1)NC(=O)CN2C)c1cccc(C)c1`, 20.2%; that for `CN(C)c1ccnc2sc3c(=O)n(Cc4ccccc4)cnc3c12`, 64.7% (active).
As to `Oc1ccc(/C=N/Nc2nc(-c3ccccc3F)nc3ccccc23)c(O)c1`, the inhibition was 54.6% (active).
For the molecule `CCCCCCSc1ccc([C@@H]2[C@@H]3C(=O)N(CC)C(=O)[C@@H]3[C@]3(C(=O)OC)CCCCN23)cc1OC`, the inhibition is 21.6%.
For `O=C(NNc1ccccc1Cl)C(O)(c1cccc(C(F)(F)F)c1)c1cccc(C(F)(F)F)c1`, the inhibition was 36.2%.
`O=[N+]([O-])c1ccccc1S(=O)(=O)Nc1cccc2cccnc12`: the inhibition was 64.5% (active).
The same measure for `CSc1nc(N)c(C#N)c(-c2ccccc2Cl)c1C#N`: 22.9%; for `Cc1ccccc1C(=O)N1CCN(c2ccc(NC(=O)c3cccs3)cc2)CC1`: 48.6% (active).
As to `COc1cc2c(cc1OC)C(C)N(S(=O)(=O)c1cnc(Cl)c(Cl)c1)CC2` (configuration not stated), the inhibition was 58.1% (active).
Regarding `O=C(NCC1CCCO1)c1cc2c([nH]c3ccccc32)c(-c2ccc(F)cc2)n1` (configuration not stated), the inhibition is 61.5% (active).
The same measure for `Cc1ccc2nc(-c3ccncc3)cc(C(=O)Nc3ccc4c(c3)OCCO4)c2c1`: 57% (active); for `COc1ccc(C2=Nn3c(nnc3-c3ccccc3OC)SC2)cc1OC1CCCC1`: 73.4% (active); for `Clc1cccc(Cl)c1OCCOCCNCc1ccccc1`: 86% (active).
The same measure for `Cc1ccc(-c2cccc([C@H]3[C@@H]4C=CC[C@@H](C)[C@@H]4C(=O)N3Cc3ccccc3)c2)cc1`: -5.3%.
For the molecule `Cc1cc(C(=O)CCl)c(C)n1CC1COc2ccccc2O1` (configuration not stated), the inhibition was 15.6%.
`CCN(CC)S(=O)(=O)c1ccc(NC(=O)c2cccnc2Cl)c(NC(=O)c2cccnc2Cl)c1`: the inhibition was 95.8% (active).
For `N/C(=N\OC(=O)N1c2ccccc2Sc2ccccc21)c1ccc(Br)cc1`, the inhibition is -3.5%.
The result for `N#Cc1cccc(NC(=O)COC(=O)c2ccccc2C(=O)c2ccc(Cl)c([N+](=O)[O-])c2)c1` reads 98.9% (active); that for `CC(C)Oc1c(Br)cc(Br)cc1/C=N/NC(N)=S`, 15.2%; that for `COc1cccc2sc(N(CCCN(C)C)C(=O)C(c3ccccc3)c3ccccc3)nc12`, 86.2% (active).
Turning to `COc1ccc(Cc2nnc(N/N=C/c3ccccc3O)[nH]c2=O)cc1OC`, the inhibition is 76.2% (active).
